# In PubChem BioAssay AID1508600 (Functional Genomics Laboratory (NCATS/FGL), 2020):
# Hit rate of the full screen: of about 53,000 sequences, about 3,700 (7%) were called active. The full list was thinned out, with actives kept by preference. Unmarked numbers belong to inactive results.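 Rule for the calls: active = gene knockdowns whose robust z-score for IL-1 alpha signal is at least 2 or at most -2, so actives lie on both sides; inactive = the rest.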
# Assay: Components of the Cytosolic LPS Sensing Pathway: Gene Identification via Genome-wide siRNA Screen;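 note: robust z of the log signal after scaling to non-targeting control siRNA wells of the plate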
# Conditions: RAW264.7 macrophages, IL-1a HTRF, actives lie on both sides, screened at 100 nM (by protocol), cells primed 5 h with Pam3CSK4 first
# How it was run: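 RAW264.7; siRNA 100 nM final, RNAiMAX, 48h 37 degrees C; Pam3CSK4 5 h; LipidA + TransIT-TKO 24 h; IL-1a HTRF; CellTiter-Glo viability; robust z vs negative-control median.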
row,Sequence,z-score
1,GGAAAACCAAGACCACAAATT against Hmgn5,1.39
2,GCUCAAUUUACAAAAGCCCTT against Pik3c2a,-0.961
3,GCAACUCAGCUGUUGUGAGTT against Ifitm2,2.99 (active)
4,GGAGUUCCUCAAGAAUUUUTT against Arpc4,-1.39
5,GGUACAGACCUUUGAAAUATT against Apobec2,-0.125
6,CCAAGGACACUAUACAAAUTT against Fank1,0.957
7,GCUCCAUGAAACCCACUCUTT against Zmiz1,-0.656
8,GCACUUUGACAUUUUGGUATT against Arl4c,-0.0352
9,CCAUUGGAUUGGAACUGGATT against Dhx57,-0.288
10,CCGACUGUUAAAGUGGUGUTT against Arih1,0.608
11,GGCACCAAUUACAAGAAAATT against V1rg10,0.257
12,GGUUCACAUGUACAUUAAATT against Cracd,-0.156
13,GGCUCCUGUAAUGCUAACUTT against Zfp715,-0.191
14,GGAGGAACAGAAGAAACUCTT against Tma7,-0.0481
15,GCAGAGAGGAUAACUGACCTT against Slc25a44,-0.723
16,GGGUCUUUGUACAGAUUGCTT against Olfr275,0.0844
17,CGCCAAUUCAUCGUUGACUTT against Ccl3,0.773
18,CCUGUCAUCACACUCGAGGTT against Coro6,-0.00248
19,GGUAGAGGAUCUCUCUAAATT against Fbxo44,-0.444
20,GGUUCUUUCGAGAAUGGACTT against Nod1,-0.145
21,GGAGGUAAAAGAUGAGAAATT against Plekho1,1.57
22,GCGACUUCAGAUUUCAUUATT against Srsf2,-0.439

row,Sequence,z-score
1,GCAGGAUUCAAAGAUCUAATT against Kbtbd8,-0.587
2,CCAAACUUAAACAUGUUGUTT against Ddx21,0.364
3,GCGGGAAUGAAGAAACACGTT against Eea1,0.801
4,GGAGACAUAUGAAGAGAUATT against Lsm3,-0.702
5,GGAAUUGGAUGUGAGCAACTT against Vasn,0.586
6,GGAAAUCGAGGACUUAUACTT against Wnk4,3.54 (active)
7,CCUAGAGAGACAUAUUGUUTT against Vstm4,-0.206
8,GCACCAUUUUGAUCGUCAUTT against Olfr519,0.341
9,GCCUUGACCUGAUUUCUACTT against Tas2r131,-0.525
10,GGUUUCAUGAAAGAGGAGCTT against Cbs,-0.926
11,GGAGGAGUAUGUUAAGGCCTT against Myh6,0.193
12,GGUUAGCAGGGACCUAAUGTT against Zfp94,2.57 (active)
13,GGAACUCCACUUUCUUUUUTT against Ripply3,2.27 (active)
14,GGUGUACGAUCUGACCAAGTT against Cyb5a,0.0756
15,GCUUGUGUCACCUACGGAATT against Mterf2,0.944
16,CGAUGAUGAACGAUGGACATT against Mmp3,2.47 (active)
17,GGCCUUUUUGUUUAUGCUATT against Zan,-0.0784
18,GCUCUGUCUUAAGAGACUATT against Smo,2.39 (active)
19,GGUUGUCUUGACACCCUACTT against Tnfrsf1b,-2.21 (active)
20,GCUCUUAAAACCCACCUGATT against Gzf1,-1.97
21,CCUACGGCAAACAGAGACUTT against Klk6,-2.29 (active)
22,GGACUUGAUCCCAAAGCUGTT against Mrpl17,-1.21

row,Sequence,z-score
1,GGAGAUGAUUGACCGGCUATT against Epc1,-1.03
2,CCGACAUUCAACAAGAUUUTT against Mta1,-0.092
3,GGAUGAAGCCUUCAUCAGGTT against Adcy6,0.0162
4,GGAAUUCAUGAACUACUAUTT against Capsl,-2.07 (active)
5,CUCUGUACUUGGGCAGGAATT against Cyp2c65,2.9 (active)
6,GGUGAUUCACAUAACAGGCTT against Npas3,2.05 (active)
7,GGACUUUGCCCUGGAUUCUTT against Cnot1,-0.216
8,GCAAGCUAGAGAAAAUCAGTT against Serpinb3b,-0.231
9,GGUGGAAUAACAGAUAAAATT against Cutc,0.255
10,CCUUUUAGCUCUGUGUAUUTT against Gldc,-0.0983
11,GCCAAAUGGUGUCAAUAUUTT against Rab33a,0.277
12,GGGCUGUUCCAUUUCUUUATT against Atcay,0.727
13,GGUGCUUUGUAAACUGUCUTT against Slc26a11,-2.99 (active)
14,GGUCAUGCACACUCGAAAUTT against Mrpl54,0.831
15,GGUUUUUGUUAAGGUCAAUTT against Abca16,0.209
16,GGACAUUCUCUACCGAAUATT against Acsm1,2.04 (active)
17,GCUGAAGUGCAAGAACAAATT against Dmd,1.91
18,GGUUUCAAGACAUUGAAAGTT against Arl14ep,-0.424
19,GCCCGCUCUCGGAUUUUGATT against Htr1b,1.5
20,GGACAUAGCAUCUUCACUUTT against Mpp3,-1.31
21,CCUUCCAUGGUGAGGAUAATT against Stim1,-2 (active)
22,CCUUGUAUGGAGAUAUUCCTT against Aph1b,-0.573

row,Sequence,z-score
1,GGAAAGUUCUAAUGUUCAUTT against Sumo1,1.55
2,ACACCUGCCUGCAUCUACUTT against Tcp10a,1.5
3,GGUUACCUAGAAGUGGACUTT against Igsf6,0.201
4,GCGACUUCGCUAUAUCAAGTT against Samhd1,1.65
5,GGCACAACAUCAUCUGUCUTT against Psmd9,-2.05 (active)
6,UCGGCCAUGUAGUAUGGGATT against Xlr3a,0.42
7,GGGUGCUCUGAAGAAGCAATT against Olfr488,-2.04 (active)
8,GGUCAUUCACAAGUCCUUUTT against Serpinb6b,0.863
9,GGGAACAGCAUGAAGGAAGTT against Krt78,0.688
10,GCAGGAUCCUGAAACCAUGTT against Lrrc14,-2.09 (active)
11,GGGCAAACGGAGGAAUGAATT against Slc35g3,2.47 (active)
12,GGCUCUGGCAGAAAUGGAUTT against Pex26,-0.0204
13,GGGUUUAUAAAACUGAAGUTT against Cav2,0.672
14,GGACUGAUUGAUAAAGUCATT against Srp54a,-0.458
15,GGCACUUAAGUUUCAUAAGTT against Qars,0.466
16,GGAGGAUGAGAAAGAAGAGTT against Gja8,-0.176
17,GCAGAGGGUUUUCCAAGCGTT against Ddx4,-0.631
18,GGAAGGACAACACUGCACCTT against Cd40,2.44 (active)
19,GGGUUACAAUAACUGGACATT against Ggcx,2.32 (active)
20,GGAAAGAAAGACUAGUAAATT against Cpne1,0.815
21,GGACUUCAACAACUGCUCUTT against Polr1a,2.28 (active)
22,GGAUGCUCUAGUUCCAUUATT against Aym1,0.51

row,Sequence,z-score
1,CGUACCACACGAUGAAUAGTT against Pou4f1,-0.525
2,GGAGGCAGCCAAAGAAAACTT against Bmp8a,0.462
3,UUCCAUUCAUAUGUCUUGATT against Tas2r109,0.00348
4,CCGGGAUGGAGAAUAAGCUTT against Fgfbp3,-0.264
5,GUUACUGCGUGGACUGUGUTT against C730034F03Rik,-0.0785
6,GGUGUUGUGGAAUAUUUAATT against Cnot6l,1.23
7,GCUUCGAAGCAACAUCCGATT against Rims3,-0.00729
8,GCCUAUUUGACGUGCAGAGTT against Crocc,-0.0336
9,CCAUUGAUAUUAAAUCGCUTT against Pik3cg,-0.244
10,GGAUGAGUUUGACAAGCUGTT against Rhou,-0.735
11,GGUUUUUGAGUGGGAGACCTT against Khdc3,-0.578
12,GGAAUAGUGGCUUCUUUUATT against Rsph3a,-0.00182
13,CGAACUGGUAGAAGUUAUUTT against Csgalnact2,2.07 (active)
14,GCUGACCACUUCAAGGUUGTT against Lgals3,0.468
15,CGCAGAUCAAUUUUCAUAGTT against Kif2a,0.471
16,GCCAUUCUAAGCUGCCAAATT against Mcat,-0.000938
17,GGAUAUCAAGGGAUCAGACTT against Chchd4,0.00163
18,CCAGCUAUGUGUAUAAACCTT against Ppid,-0.045
19,GGCUGGUUACCUGCAUAAGTT against Sh3bp2,0.225
20,GCCGUCUACCCUGAUAACATT against Cp,0.67
